# The list is not random: actives were taken first. Their share in the collection is about 10%.
# RORg inh: ROR gamma (mouse) transcription inhibition; P51450; Drosophila S2 Gal4-RORgamma UAS-luciferase reporter, 20 h; Potency, µM (doses to about 53.6 µM), without a hit: at the top dose activity change, negative = inhibition, most hits filed as inhibitors; hit rate 5.4% among 310,000; AID 2551; also: % is scaled to controls: 0 for no effect and ±100 for the full control effect; nearly all actives have a fitted effect of over 60% in size
# Target sequence (P51450 whole entry, looked up, the tested form may be a part): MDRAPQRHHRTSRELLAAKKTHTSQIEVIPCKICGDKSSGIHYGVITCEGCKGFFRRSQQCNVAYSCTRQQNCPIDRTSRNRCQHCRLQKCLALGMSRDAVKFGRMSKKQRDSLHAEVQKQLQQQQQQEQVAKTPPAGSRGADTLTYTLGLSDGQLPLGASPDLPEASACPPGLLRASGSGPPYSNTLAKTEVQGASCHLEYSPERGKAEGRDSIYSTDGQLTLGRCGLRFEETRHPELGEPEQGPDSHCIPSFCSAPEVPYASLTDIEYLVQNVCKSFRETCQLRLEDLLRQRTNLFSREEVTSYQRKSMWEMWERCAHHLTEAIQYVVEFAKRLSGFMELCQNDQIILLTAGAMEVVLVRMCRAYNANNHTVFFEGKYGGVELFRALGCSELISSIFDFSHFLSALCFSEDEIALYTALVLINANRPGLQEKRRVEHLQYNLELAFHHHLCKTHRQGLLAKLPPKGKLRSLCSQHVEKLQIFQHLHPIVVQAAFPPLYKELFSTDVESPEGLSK
#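 Drosophila S2 cells stably expressing Gal4-DBD/mouse RORγ fusion under metallothionein promoter plus UAS-luciferase; compound 1 h, then 700 uM CuSO4 induction for 20 h at ambient temperature; inhibition read as reduced luminescence.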
# MCF10A rerep: inducers of DNA re-replication in MCF 10A breast cells | AID 624296 | hit rate 2.9% among 350,000 | Potency, µM (series often up to 46.1 µM), without a hit: top-dose activity, positive = re-replication, actives largely listed as activators | MCF 10A DNA re-replication, Hoechst nuclear intensity, 48 h; also: % of control where 0% means no effect; nearly all actives have a fitted effect of over 50% in size
# SW480 rereplic: induces DNA re-replication in SW480 colon adenocarcinoma cells | AID 624297 | Potency, µM (top dose mostly 46.1 µM), inactives show top-dose re-replication activation, most hits filed as activators | SW480 DNA re-replication, Hoechst DNA content imaging, 48 h | hit rate 1.8% among 340,000; also: % of control where 0% means no effect; nearly all actives have a fitted effect of over 55% in size
#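 First, 250 cells per well were seeded. Next, compound or vehicle (23 nL) was pinned in, plates sat 48 hr at 37 C. Finally Hoechst was added for 40 min before fluorescence scanning.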
# ELG1 repair inh: blocks ELG1-dependent DNA repair in HEK293T cells | HEK293T ELG1-luciferase reporter, luminescence, 16 h; DNA damage induced by 5-fluorouridine | hit rate 2.3% among 330,000 | Potency, µM (series often up to 46.1 µM), without a hit: at the highest dose activity change, negative = inhibition, usual class: inhibitors; also: % is scaled to controls: 0 for no effect and ±100 for the full control effect; nearly all actives have a fitted effect of over 55% in size
#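 DMSO vehicle served as the neutral condition. Each well held 2,000 cells given 5-fluorouridine plus compound; after 16 hr at 37 °C/5% CO2, ONE-Glo was added and luciferase measured 30 min later.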
# VP16 counter: counter-screen for ROR gamma inhibitors: Gal4-VP16 reporter. Drosophila S2 Gal4-VP16 UAS-luciferase, luminescence, 20 h. Potency, µM (series often up to 53.6 µM), for inactives: at the highest dose activity, negative = inhibition, usual class: inhibitors. hit rate 3.5% among 310,000. AID 2546;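 also: Gal4-VP16 expression switched on by copper sulfate through the metallothionein promoter; % is scaled to controls: 0 for no effect and ±100 for the full control effect; nearly all actives have a fitted effect of over 50% in size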
# * = called active by the depositor; ? = inconclusive; / = not tested or not shown; ! = not active in a repeat; [ ] = dose if it differs, or a comment. Calls follow the shape of the dose curve; as a rule, active = well fitted curve in the direction sought with a large enough effect; inconclusive = small, poorly fitted or top-dose-only effect, or another doubt; inactive = no such curve, though single readings can be large; an effect the other way counts as inactive or inconclusive. Potency is read from the fitted curve at half-maximal effect.
SMILES,RORg inh,MCF10A rerep,SW480 rereplic,ELG1 repair inh,VP16 counter
NC(=O)C1CN(C(=O)c2nn(Cc3ccccc3)c(=O)c3ccccc23)c2ccccc2O1 (configuration not stated),/,2%,-1%,8%,/
COc1ccc(-n2c(=S)[nH]c3cc(C(=O)NCc4ccccc4)ccc3c2=O)c(OC)c1,20µM*,13%,1%,10%,?
CN1CCN(c2nc(-c3cccnc3)nc3scc(-c4ccccc4)c23)CC1,-1%,18µM*,?,-5%,-9%
CC(NCC(=O)NC(=O)NC1CCCC1)c1ccc(Cl)cc1Cl (configuration not stated),/,9%,-4%,?,/
CCOC(=O)c1ccc(NS(=O)(=O)c2c(N)n(C)c(=O)n(C)c2=O)cc1,/,?,-7%,/,/
O=C(COc1ccc(F)cc1)c1c(O)cc(O)cc1O,2µM*,-3%,-1%,?,?
Cc1ncn(C23CC4CC(CC(C4)C2)C3)n1,-44%,0%,-4%,14%,18%
COc1ccc(OCc2ccc(C(=O)NN)cc2)cc1,3%,-4%,-4%,?,-12%
Cc1ccc(NC(=S)NCCc2ccc(S(N)(=O)=O)cc2)cc1C,?,3%,-5%,-14%,0%
Cc1ccc(C)c(C(=O)COC(=O)c2c(-c3ccccc3)noc2C)c1,/,10%,-2%,-5%,/
COc1c(Cl)cc(Cl)cc1C(=O)Nc1ccc(CN2CCOCC2)cc1,-45%,?,3%,-19%,-5%
COc1ccc2c(C)cc(SCC(=O)NC3CCCC3)nc2c1,/,8%,-3%,-4%,/
COC(=O)c1cccc(NC(=O)c2cc(OC)c(OC)c(OC)c2Br)c1,25%,5%,-1%,12µM*,-17%
S=C(NCC1CCCCC1)Nc1cccnc1,-40%,10%,-2%,13%,16%
CCCN1CNC(=S)N(c2cccc(C)c2)C1,11µM*,10%,7%,-16%,-24%
COC(=O)c1ccccc1NC(=O)c1cccc(COc2ccccc2Cl)c1,45%,2.6µM*,?,?,0%
COc1cc(C(=O)Oc2ccccc2/C=N/NC(=O)c2ccc(Cl)cc2Cl)cc(OC)c1OC,7.1µM*,?,?,?,11µM*
O=C(NC(=S)NCc1ccccc1)c1ccccc1,3.2µM*,3%,0%,3%,?
C/C(=N\Nc1ncc(Cl)cc1Cl)c1ccc(C#N)cc1,?,12%,9%,14%,1%
O=C(CCCl)Nc1nnc(SCC(=O)NC2CCCC2)s1,-38%,18µM*,8.2µM*,-6%,2µM*
Cc1ccc2c(c1)C(c1ccccc1)N(C(=O)c1cccc([N+](=O)[O-])c1)CC(=O)N2 (configuration not stated),46%,10%,-3%,13µM*,-8%
CCN(C[C@H]1N[C@@](CC)(C(=O)OC)[C@H]2C(=O)N(C)C(=O)[C@@H]12)C(=O)Nc1ccc(C)cc1,/,-9%,2%,?,/
CCc1cccc2sc(N3CCN(C(=O)c4ccc([N+](=O)[O-])o4)CC3)nc12,/,3.7µM*,?,-23%,/
O=C(O)CSC1CC(=O)N(c2ccc(Cl)cc2)C1=O (configuration not stated),-11%,1%,-5%,-1%,2%
COc1ccc(-c2cn3cc(C)ccc3n2)cc1OC,11µM*,0%,-6%,?,?
SMILES,RORg inh,MCF10A rerep,SW480 rereplic,ELG1 repair inh,VP16 counter
O=C(NC1=NCCS1)c1cc(-c2cccs2)nc2ccccc12,25µM*,20%,7%,?,?
CC(=O)Oc1cc(C(=O)OCC(=O)NC23CC4CC(CC(C4)C2)C3)cc(OC(C)=O)c1OC(C)=O,/,-8%,-23%,/,/
CNC(=S)/N=C(/Nc1ccccc1)c1ccccc1,?,5%,23%,-9%,?
Cn1c(Oc2ccc(Cl)cc2)c(C=O)c2ccccc21,17%,?,-1%[9.22 µM],12µM*,-2%
Cc1cc2ccccc2n1CCNC(=O)C1CC1,-17%,-1%,0%,8%,-1%
CCOn1c(-n2nc(C)cc2C)nc2ccccc2c1=O,-35%,6%,-3%,5%,6%
Oc1ccc(Cl)c2cccnc12,1.8µM*,?,21µM*,/,3.2µM*!
CCOC(=O)c1ccc(N2C(=O)[C@@H](c3ccccc3)[C@H]2c2ccccc2)cc1,/,?,-1%,?,/
C#CCOc1c(Br)cc(/C=N\NC(=O)CN2CCOCC2)cc1OCC,12%,1%,-16%,-15%,35µM*
CN1CCN(C(=O)CSc2nc(-c3cccs3)cc(-c3cccs3)c2C#N)CC1,10%,21µM*,?,?,-5%
CCN1Cc2cc(OC)ccc2-c2ccccc2S1(=O)=O,/,-5%,-2%,8%,/
C/C(=N\NC(=O)CN(c1ccc(Oc2ccccc2)cc1)S(C)(=O)=O)C(C)(C)C,14%,16%,-73%,-7%,0%
CCc1ccc(-c2cc(C(=O)N/N=C/c3c[nH]c4ccccc34)[nH]n2)cc1,11µM*,21µM*,6.5µM*,?,13µM*
COc1cc2c(cc1OC)CN(C(=O)/C=C/c1ccccc1[N+](=O)[O-])CC2,-8%,13µM*,16µM*,13µM*,4%
CC(C)NC(=S)NNc1ncnc2sc3c(c12)CC(C)(C)OC3,/,-5%,4%,/,/
Cc1ccnc(NC(=S)NC(=O)/C=C/c2ccc(Cl)cc2)c1,14µM*,0%,-7%,?,13µM*
COc1ccc(C(=O)Nc2cccc(C(C)=O)c2)c(OC)c1OC,-1%,30%,-1%[9.22 µM],?,?
C(=N\Nc1nc2ccccc2s1)/c1ccccn1,0.1µM*,?,?,?,-95%
COc1cc(-c2nn3c(C4CCCCC4)nnc3s2)cc(OC)c1OC,-17%,?,0%[9.22 µM],5.8µM*,-1%
CN(C)c1ccc(C=C2C=Cc3ccccc32)cc1,/,19%,-7%,/,/
COc1ccc2c(c1)C(C)=CC(C)(C)N2S(=O)(=O)c1ccc(NC(C)=O)cc1,25%,?,1.5µM*,-2%,3%
C=CCn1cccc(/C=C/C(=O)c2ccc(C(C)(C)C)cc2)c1=S,?,13µM*,?,?,?
CCOC(=O)C1=C(C)NC(=O)NC1c1ccccc1OCc1c(F)cccc1Cl (configuration not stated),-5%,-4%,11%,12%,-7%
Fc1ccc(-c2nc(-c3cccs3)[nH]c2-c2ccc(F)cc2)cc1,-26%,?,83%,?,-17%
CCOc1ccc(/C=N/NC(=O)c2cc3c(OC)cc(OC)cc3[nH]2)cc1OC,35%,?,?,23µM*,-19%

# Assay outcomes deposited in PubChem BioAssay by National Center for Advancing Translational Sciences (NCATS).
